Source: PubChem BioAssay (National Center for Advancing Translational Sciences (NCATS))
The list is not random: actives were taken first. Their share in the collection is about 6.1%.
RORgamma inh = qHTS for inhibitors of ROR gamma transcriptional activity; Nuclear receptor ROR-gamma (Mus musculus), P51450; Drosophila S2 Gal4-RORgamma UAS-luciferase reporter, 20 h; Potency, µM (series often up to 53.6 µM), inactives show top-dose activity change, negative = inhibition, usual class: inhibitors; 5.4% of 310,000 active; AID 2551, 2010; further: on the % scale 0 is the no-effect control and ±100 the full control effect; nearly all actives have a fitted effect of over 60% in size
Target sequence (P51450 whole entry, looked up, the tested form may be a part): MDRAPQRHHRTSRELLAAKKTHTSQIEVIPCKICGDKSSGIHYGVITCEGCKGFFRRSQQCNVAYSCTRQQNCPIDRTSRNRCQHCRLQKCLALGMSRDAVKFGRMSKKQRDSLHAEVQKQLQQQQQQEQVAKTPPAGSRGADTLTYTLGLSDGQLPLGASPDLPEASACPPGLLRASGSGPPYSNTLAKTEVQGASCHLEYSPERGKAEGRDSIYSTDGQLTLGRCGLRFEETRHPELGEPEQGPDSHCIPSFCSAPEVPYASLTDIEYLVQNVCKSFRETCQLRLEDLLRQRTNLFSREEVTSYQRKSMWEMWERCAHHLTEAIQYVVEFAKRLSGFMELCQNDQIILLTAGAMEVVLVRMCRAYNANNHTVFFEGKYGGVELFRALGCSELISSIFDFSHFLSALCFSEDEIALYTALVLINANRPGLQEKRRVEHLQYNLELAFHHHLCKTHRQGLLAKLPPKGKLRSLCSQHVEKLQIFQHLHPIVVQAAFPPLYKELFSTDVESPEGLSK
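A Gal4/UAS one-hybrid system in insect cells: metallothionein-promoter Gal4–ROR gamma fusion plus Photinus luciferase reporter. Copper sulfate 700 uM final, 20 hr ambient incubation, luminescent detection after 10 min with reagent.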
VP16 counter = VP16 counterscreen qHTS for inhibitors of ROR gamma transcriptional activity | 3.5% of 310,000 active | Potency, µM (series often up to 53.6 µM), for the others: at the top dose activity, negative = inhibition, hits mostly inhibitors | AID 2546, 2010 | Drosophila S2 Gal4-VP16 UAS-luciferase, luminescence, 20 h;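 further: Gal4-VP16 expression switched on by copper sulfate through the metallothionein promoter; on the % scale 0 is the no-effect control and ±100 the full control effect; nearly all actives have a fitted effect of over 50% in size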
ATXN2 expr inh = Primary qHTS for Inhibitors of ATXN expression; HEK-293 ATXN2-luciferase reporter, luminescence, 24 h; Potency, µM (series often up to 57 µM), inactives show top-dose activity change, negative = inhibition, actives largely listed as inhibitors; 0.72% of 360,000 active; AID 1745845, 2022; further: on the % scale 0 is the no-effect control and ±100 the full control effect; nearly all actives have a fitted effect of over 55% in size
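qHTS (up to 57 uM final) was run with 24 h compound exposure of reporter cells at 37 °C. Each well was multiplexed: SteadyGlo luminescence measured ATXN2-luciferase expression after a fluorogenic Gly-Phe-AFC viability readout (25 uM final).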
TGFb SMAD3 inh = qHTS for Inhibitors of TGF-b; 1.2% of 410,000 active; Potency, µM (series often up to 46.1 µM), for the others: at the top dose activity, negative = inhibition, most hits filed as inhibitors; AID 588855, 2011; HepG2 CAGA-GFP TGF-b/SMAD3 reporter, GFP fluorescence, 18 h; TGF-beta stimulated, 500 pg/mL final; further: on the % scale 0 is the no-effect control and ±100 the full control effect; nearly all actives have a fitted effect of over 65% in size
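GFP signal (ex488/em500-530) from TGF-beta-stimulated HEPG2 CAGA-GFP cells, 500 pg/mL final, 18 h at 37 degrees C in DMEM plus 1% FBS, normalized to unstimulated and DMSO-stimulated controls.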
S2 tox = Viability Counterscreen for Primary qHTS for Inhibitors of ATXN expression; S2 cells (HEK-293 line with an ATXN2-luciferase reporter) viability, CellTiter-Fluor protease fluorescence, 24 h; Potency, µM (top dose mostly 56.7 µM), hits mostly cytotoxic; 0.49% of 400,000 active; AID 651635, 2014; further: nearly all actives have a fitted effect of over 40% in size
HepG2 viability = qHTS for Inhibitors of TGF-b: Cytotox Counterscreen | HepG2 CAGA-GFP viability, ATP luminescence, 18 h | Potency, µM (doses to about 46.1 µM), without a hit: top-dose activity change, negative = cytotoxicity, hits mostly cytotoxic | 0.76% of 410,000 active | AID 588856, 2011
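HepG2 CAGA-GFP cells (1000/well, DMEM with 1% FBS) received compound, then TGF-beta at 500 pg/mL final, and were incubated 18 hours at 37 degrees C. Viability was read by CellTiter-Glo luminescence. Media-only wells were set as complete cell-killing and DMSO as no toxicity.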
* hit, by the source's call; i = inactive; u = inconclusive; x = not tested or not shown; [ ] = remark or other dose. The call rests on the fitted dose curve; in most records, active means well fitted curve in the direction sought with a large enough effect; inconclusive means small, poorly fitted or top-dose-only effect, or another doubt; inactive means no such curve, though single readings can be large; an effect the other way counts as inactive or inconclusive. Potency means the concentration at half of the fitted maximal effect.

SMILES	RORgamma inh	VP16 counter	ATXN2 expr inh	TGFb SMAD3 inh	S2 tox	HepG2 viability
Cc1cnc(C)c(-c2cccc3c2OC(CNC(=O)CN2C(=O)c4ccccc4C2=O)C3)n1 (centres undefined)	x	x	x	x	i	x
O=C(CC1SC(=Nc2ccccc2)N(CCCO)C1=O)Nc1ccc(Cl)cc1 (centres undefined)	0%	4%[0.365 µM]	-28%	u	u	-12%
CCN(CC)/[N+]([O-])=N/OCOC(=O)C(C)c1ccc2cc(OC(C)=O)ccc2c1 (centres undefined)	x	x	x	4%	x	-1%
CN(c1ccccc1)S(=O)(=O)c1ccc(C(=O)Nc2nnc(-c3ccc(F)cc3)o2)cc1	1µM*	1.6µM*	u	0%	i	-41%
C/C(=C\C(=O)c1ccc(Br)cc1)Nc1ccc(Cl)cc1	7.1µM*	11µM*	x	-2%	i	-4%
O=C(CCc1nc2ccccc2c(=O)[nH]1)NCCN1C(=O)S/C(=C\c2ccc(OC(F)F)cc2)C1=O	x	x	11%	4%	i	10µM*
CCOC(=O)c1cnc(Nc2nc3ccccc3o2)nc1C	u	u	2.8µM*	0%	i	-41%
COc1cc(/C=C2\SC(=S)N(CC(=O)Nc3ccccn3)C2=O)cc(OC)c1OC	-5%	-6%	5%	-16%	i	-26%
CCOc1ccc(NCc2cccn2-c2nnc(N3CCC(C(=O)NCCCN4CCCCC4CC)CC3)s2)cc1 (centres undefined)	-5%	-2%	x	-20%	x	14µM*
COc1ccc(N=C2C(=Nc3ccc(OC)cc3)N(c3ccc(OC)cc3)C(=S)N2C(=O)c2ccc(OC)cc2)cc1	u	-3%	12%	0%	i	-14%
O=C(NCC1CCCO1)C(=O)N/N=C/c1ccc(O)c(Cl)c1 (centres undefined)	-19%	4%	2%	20%	i	16%
Cc1ccc(Cn2c(=O)n(Cc3ccccc3)c(=O)c3oc4ccccc4c32)cc1	x	x	5%	7%	i	-5%
O=C(O)c1ccc2c(c1)C(=O)N([C@@H](Cc1ccc(O)cc1)C(=O)O)C2=O	2µM*	6.3µM*	x	x	x	x
COc1ccc(OC)c(CNc2ncc(-c3ccc(Cl)cc3)n2C)c1	x	x	-2%	5%	i	-15%
CCOC(=O)c1cc(-c2ccc(OC)cc2)n(CCC(=O)Nc2ccc(OC)cc2OC)c1C	x	x	x	-5%	x	-9%
COc1ccc(NC(=O)c2cccc(N3CCCS3(=O)=O)c2)c(OC)c1	x	x	8%	24%	i	0%
O=C(NCc1ccccc1)c1ccc(S(=O)(=O)N2CCCc3ccccc32)cc1	u	-6%	-14%	-15%	i	-6%
O=C(N/N=C/c1cc(Cl)ccc1O)C(=O)Nc1ccccc1OC(F)(F)C(F)F	0.89µM*	2.5µM*	13µM*	u	i	-9%
O=S(=O)(NCCSc1ccccn1)c1ccc(Br)cc1	8.9µM*	11µM*	-17%[11.3 µM]	3%	i	4%
CC(=O)N1CCC2(CC1)OC(=O)C(C)=C2C(=O)Nc1cccc(Cl)c1C	x	x	x	-7%	x	-3%
CC(C)CC1NC(=O)C(CCCN)NC(=O)C(C(C)C)NC(=O)C2CCCN2C(=O)C(Cc2ccccc2)NC(=O)C(CC(C)C)NC(=O)C(CCCN)NC(=O)C(C(C)C)NC(=O)C2CCCN2C(=O)C(Cc2ccccc2)NC1=O (centres undefined)	0.089µM*	0.28µM*	x	x	x	x
COC(=O)C1C2CC3c4[nH]c5cc(OC)ccc5c4CCN3CC2CC(OC(=O)c2cc(OC)c(OC)c(OC)c2)C1OC (centres undefined)	-23%	-30%	-22%	x	x	x
S=C(NCc1ccccn1)Nc1ccc(Cl)cc1	7.9µM*	u	9%	-24%	i	-1%
CCc1ccccc1NC(=S)N(CCOC)C(C)c1ccco1 (centres undefined)	13µM*	-5%	2%	-17%	i	3%
COc1cc(C)c(NC(=S)Nc2cccc(Cl)c2C)cc1OC	13µM*	u	-5%	-18%	i	-2%
SMILES	RORgamma inh	VP16 counter	ATXN2 expr inh	TGFb SMAD3 inh	S2 tox	HepG2 viability
Cc1cc(C)nc(Nc2nc(C)c3cc4c(cc3n2)OCO4)n1	7.1µM*	7.1µM*	-10%	-9%	i	-6%
COC(=O)Cc1ccc(NC(=S)NCCSc2ccc(Cl)cc2)cc1	16µM*	u	-27%	-11%	i	-38%
O=C1OCCC1Sc1nc2cc(Cl)ccc2n1Cc1ccccc1 (centres undefined)	13µM*	u	-6%	0%	i	-9%
Cc1ccc(NC(=S)Nc2cccc3cnccc23)cc1	u	u	x	-30%	u	-17%
O=C(CN1C(=O)/C(=C/c2ccc(C(F)(F)F)cc2)Sc2ccccc21)NCCCN1CCOCC1	u	u	-20%	u	i	-53%
Cc1ccc(NC(=O)c2sc3nc4c(cc3c2N)CN(Cc2ccccc2)CC4)cc1	x	x	u	-29%	u	-35%
S=c1[nH]nc(-c2ccco2)n1/N=C/C(Cl)=C/c1ccccc1	4µM*	11µM*	39%	u	u	-34%
O=C(CNc1ccc2c(c1)OCO2)N/N=C\c1cn(Cc2ccccc2)c2ccccc12	13µM*	u	-20%	u	i	-51%
Cc1nc(NCc2ccc(S(N)(=O)=O)cc2)c2c(C)c(C)sc2n1	-3%	0%	-9%	-16%	i	-15%
CCCC(=O)NC(c1ccc2c(c1)OCO2)c1cc(Cl)c2cccnc2c1O (centres undefined)	1.4µM*	1.3µM*	8.9µM*	u	i	-7%
COc1ccc(C)cc1NC(=O)CC(=O)Nc1ccc2nc3n(c(=O)c2c1)CCCCC3	x	x	-18%	u	i	-1%
COc1ccccc1C(=O)Oc1c(Sc2ccccc2)c(C)nn1-c1ccccc1	x	x	u	u	11µM*	-94%
Cc1noc(C)c1-c1ccc2ncnc(NC(C)c3ccccc3)c2c1 (centres undefined)	-81%	-11%	x	x	x	x
CCOC(=O)c1ccc(CN(Cc2ccc(Cl)cc2Cl)S(=O)(=O)c2ccc(F)c(C)c2)cc1	x	x	x	-3%	x	0%
Cc1cccc(S(=O)(=O)c2cn(C)c3cc(N4CCN(c5ccccc5)CC4)c(F)cc3c2=O)c1	x	x	x	-9%	x	0%
COc1ccc(Cl)cc1Cn1c(C)c(C(=O)N(C)Cc2ccc(F)cc2)sc1=O	x	x	-4%	-10%	i	3%
CN(C(=O)CO)c1c(I)c(C(=O)NCC(O)CO)c(I)c(C(=O)NCC(O)CO)c1I (centres undefined)	x	x	x	x	i	x
COCCNC(=S)N/N=C(\C)c1ccc(Cl)c(Cl)c1Cl	4µM*	7.9µM*	-24%	u	i	8%
